NPSR antag: neuropeptide S receptor (human) antagonism, cAMP; Q6W5P4; CHO-NPSR cells, cAMP TR-FRET, antagonist mode; Potency, µM (highest dose often 38.3 µM), usual class: inhibitors; 1% of 220,000 active; also: nearly all actives have a fitted effect of over 50% in size
Target sequence (Q6W5P4 whole entry, looked up): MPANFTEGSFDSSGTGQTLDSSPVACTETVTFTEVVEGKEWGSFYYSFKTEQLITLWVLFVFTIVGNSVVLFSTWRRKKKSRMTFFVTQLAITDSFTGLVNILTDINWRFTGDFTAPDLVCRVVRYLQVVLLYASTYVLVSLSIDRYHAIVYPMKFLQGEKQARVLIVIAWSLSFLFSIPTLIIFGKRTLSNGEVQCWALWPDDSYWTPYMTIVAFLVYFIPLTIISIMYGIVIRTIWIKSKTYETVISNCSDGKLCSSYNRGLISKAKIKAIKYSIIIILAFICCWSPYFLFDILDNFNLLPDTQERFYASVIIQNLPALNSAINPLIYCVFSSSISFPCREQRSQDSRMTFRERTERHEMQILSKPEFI
Tau ThT inhib: inhibitors of human tau fibril formation, thioflavin T binding; recombinant tau K18 P301L, heparin-induced fibrillization, ThT fluorescence; Potency, µM (doses to about 57.4 µM), most hits filed as inhibitors; 2.1% of 270,000 active; AID 1460; also: nearly all actives have a fitted effect of over 55% in size
Target sequence (P10636 561-689 P618L limits assumed): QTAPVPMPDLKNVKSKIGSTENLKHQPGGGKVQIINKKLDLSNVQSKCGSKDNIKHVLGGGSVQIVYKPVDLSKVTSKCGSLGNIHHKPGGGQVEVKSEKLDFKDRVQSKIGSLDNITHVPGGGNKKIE
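Aggregation was driven by heparin (20 uM final) acting on recombinant tau […] bearing P301L in 100 mM sodium acetate pH 7; fibrils were detected with Thioflavin T.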
PNC assembly inh: blocks assembly of the perinucleolar compartment; PC3M PTB-GFP, PNC prevalence imaging, 16 h; active compounds read low; activity change (PNC), negative = inhibition, % at 10 µM; 3.1% of 140,000 active;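 active = readout at or below -70, meaning at least 70% loss of cells showing the perinucleolar compartment, a nuclear body marking cancer cells; inconclusive = readout between -30 and a set limit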
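PC3M cells stably expressing PTB-GFP, 750–1000 cells/well, treated 16 h at 37 °C with compound (23 nl of library stock), in duplicate. After paraformaldehyde fixation and Hoechst stain, imaged at 20x; PNC prevalence scored by image analysis.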
Tau fluor cs: counter-screen for tau fibril formation inhibitors. tau K18 P301L Alexa594 fluorescence, heparin fibrillization. Potency, µM (highest dose often 57.7 µM). 0.93% of 280,000 active. AID 1463; also: nearly all actives have a fitted effect of over 55% in size
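Human tau K18 P301L (15 uM unlabeled, 0.24 uM Alexa 594-labeled) in 100 mM sodium acetate pH 7 with 20 uM heparin, 6 hr at 37 C. ThT 30 uM added, 1 hr ambient; Alexa 594 FP and total fluorescence read at 555/632 nm.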
Tau fibril FP: blocks human tau fibril formation measured by polarization; P10636; 0.39% of 280,000 active; Potency, µM (series often up to 57.7 µM), usual class: inhibitors; K18 P301L tau heparin fibrillization, Alexa594 FP, 6 h; also: nearly all actives have a fitted effect of over 55% in size
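FP of Alexa 594-tau after heparin (20 uM) induction. Substrate: human K18 P301L, 15 uM unlabeled, 0.24 uM labeled. Buffer 100 mM sodium acetate pH 7. 6 hr, 37 C.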
JMJD2E inh: inhibitors of human JMJD2E histone demethylase. B2RXH2. JMJD2E catalytic domain, FDH-coupled NADH fluorescence (FDH is formaldehyde dehydrogenase). Potency, µM (doses to about 57.1 µM), hits mostly inhibitors. 1.6% of 230,000 active. AID 2147; active = well fitted inhibition curve with a large enough effect, not every such curve was filed as active; inconclusive = small, poorly fitted or top-dose-only effect, or another doubt; inactive = no such curve, though single readings can be large or run the other way; also: nearly all actives have a fitted effect of over 50% in size
A number is an active result; ! = repeats disagree; [ ] = another dose, or the depositor's remark. A selection: hits, their analogues and other compounds. The true share with any hit is near 5.1%. Unless noted, calls follow the shape of the dose curve; as a rule, active = well fitted curve in the direction sought with a large enough effect; inconclusive = small, poorly fitted or top-dose-only effect, or another doubt; inactive = no such curve, though single readings can be large; an effect the other way counts as inactive or inconclusive.

How did CCn1c(C)nc2cc(C(=O)N/N=C/c3cccc(O)c3O)ccc21 do in these assays?
NPSR antag: inactive; Tau ThT inhib: inconclusive; Tau fluor cs: inactive; Tau fibril FP: inactive; JMJD2E inh: 3.55µM

Results for Cc1cc(C)n(-c2nc3cc(Cl)ccc3nc2Nc2ccc(CC(=O)O)cc2)n1 ?
Tau ThT inhib: inconclusive; Tau fluor cs: inactive; Tau fibril FP: inactive

What do the screens show for `Cc1ccc(-c2nc(SCC(=O)NCC3CCCO3)c(-c3ccc(Cl)cc3)[nH]2)cc1` (stereo not given)?
NPSR antag: inactive; Tau ThT inhib: inactive; PNC assembly inh: inactive; Tau fluor cs: inconclusive; Tau fibril FP: inactive; JMJD2E inh: inconclusive

Results for COc1ccc(S(=O)(=O)Nc2cccc(F)c2)cc1C ?
NPSR antag: inactive; Tau ThT inhib: inactive; Tau fluor cs: inactive; Tau fibril FP: inactive; JMJD2E inh: inactive

How did COc1ccc(OC)c(/C=c2\sc3nc(-c4cccs4)nn3c2=O)c1 do in these assays?
NPSR antag: inactive; Tau ThT inhib: inconclusive; PNC assembly inh: inactive; Tau fluor cs: inactive; Tau fibril FP: inconclusive; JMJD2E inh: inconclusive

How did O=C(Cn1c(=O)n(-c2ccccc2)c(=O)c2sc3ccccc3c21)NC1CCCC1 do in these assays?
Tau ThT inhib: inactive; Tau fluor cs: inactive; Tau fibril FP: inactive

Results for COc1ccc(-c2cc(C(F)(F)F)n3nc(C(=O)Nc4sc5c(c4C#N)CCC(C)C5)cc3n2)cc1OC (stereo not given) ?
Tau ThT inhib: inactive; Tau fluor cs: inactive; Tau fibril FP: inactive

Results for Cc1cc(NS(=O)(=O)c2ccc3nc(-c4ccccc4)[nH]c3c2)ccc1Br ?
Tau ThT inhib: inconclusive; Tau fluor cs: inconclusive; Tau fibril FP: 7.9µM

What do the screens show for `O=c1c(Cl)c(O)c2cccc3c4ccccc4n1c23`?
NPSR antag: inactive; Tau ThT inhib: 14µM; PNC assembly inh: inactive; Tau fluor cs: inconclusive; Tau fibril FP: inconclusive; JMJD2E inh: inconclusive

Results for Cc1ccccc1-n1c(=O)cc(N2CCC3(CC2)OCCO3)[nH]c1=O ?
NPSR antag: inactive; Tau ThT inhib: inactive; PNC assembly inh: -119; Tau fluor cs: inactive; Tau fibril FP: inactive; JMJD2E inh: inactive

How did O=C(NCc1cccs1)C1CCCN(c2ncccn2)C1 (stereo not given) do in these assays?
NPSR antag: inactive; Tau ThT inhib: inactive; PNC assembly inh: -86; Tau fluor cs: inactive; Tau fibril FP: inactive; JMJD2E inh: inconclusive

Results for CC(=O)c1ccc(NC(=O)C2CCC(CNS(=O)(=O)c3cccc4nsnc34)CC2)cc1 (stereo not given) ?
Tau ThT inhib: inconclusive; Tau fluor cs: inactive; Tau fibril FP: inactive

What do the screens show for `COC(=O)c1cc(NS(=O)(=O)c2cc(Br)cc3c2N(C(C)=O)CC3)cc(C(=O)OC)c1`?
Tau ThT inhib: inactive; Tau fluor cs: inactive; Tau fibril FP: inactive

Results for CCOC(=O)C1CCCN(C(=O)CC(c2ccccc2)c2ccccc2)C1 (stereo not given) ?
NPSR antag: inactive; Tau ThT inhib: inactive; PNC assembly inh: -100; Tau fluor cs: inactive; Tau fibril FP: inactive; JMJD2E inh: inactive

Results for CN(C)c1ccc(/C=N\Nc2nc(-c3ccccc3)cc(=O)[nH]2)cc1 ?
NPSR antag: inactive; Tau ThT inhib: inconclusive; PNC assembly inh: -118.2; Tau fluor cs: inactive; Tau fibril FP: inactive; JMJD2E inh: inconclusive

How did Cc1ccc(OCCn2cc(C(=O)C3CCCCC3)c3ccccc32)cc1 do in these assays?
Tau ThT inhib: inactive; Tau fluor cs: inactive; Tau fibril FP: inactive

Results for CC(=O)/C(C#N)=C1\NC(=O)C(Cc2ccc(C)c(C)c2)S1 (stereo not given) ?
NPSR antag: inactive; Tau ThT inhib: inactive; PNC assembly inh: -108; Tau fluor cs: inactive; Tau fibril FP: inactive; JMJD2E inh: inactive

What do the screens show for `CC(C)n1c(SCC(=O)Nc2ccc(F)cc2)nc2c(oc3ccccc32)c1=O`?
Tau ThT inhib: inactive; Tau fluor cs: inactive; Tau fibril FP: inactive

How did CCN(CC)C(=O)C1CCN(C(=O)c2cnn(-c3ccccc3)c2-n2cccc2)CC1 do in these assays?
Tau ThT inhib: inactive; Tau fluor cs: inactive; Tau fibril FP: inactive

Results for Cc1nc2ccc(N=NC3=C(O)CC(C)(C)CC3=O)cc2s1 ?
NPSR antag: inactive; Tau ThT inhib: inconclusive; PNC assembly inh: inactive; Tau fluor cs: inactive; Tau fibril FP: inactive; JMJD2E inh: inactive

What do the screens show for `O=C(NNC1=NCCC1)c1cccc(S(=O)(=O)N2CCOCC2)c1`?
NPSR antag: inactive; Tau ThT inhib: inactive; PNC assembly inh: inactive; Tau fluor cs: inactive; Tau fibril FP: inactive; JMJD2E inh: inactive

What do the screens show for `Nc1c(C(=O)c2ccccc2)sc2snc(SCC(=O)c3ccccc3)c12`?
NPSR antag: inactive; Tau ThT inhib: 7.9µM; PNC assembly inh: inactive; Tau fluor cs: inconclusive; Tau fibril FP: inconclusive; JMJD2E inh: inconclusive

Results for CC1=C(C(=O)Nc2ccccc2)C(c2ccc(C)o2)n2c(s/c(=C\c3ccco3)c2=O)=N1 (stereo not given) ?
NPSR antag: 13µM; Tau ThT inhib: 13µM; PNC assembly inh: inactive; Tau fluor cs: inconclusive; Tau fibril FP: inconclusive; JMJD2E inh: inactive

How did CCOc1cc(/C=C2/C(=O)ON=C2C)ccc1OCc1ccccc1F do in these assays?
NPSR antag: 16µM; Tau ThT inhib: inconclusive; PNC assembly inh: inactive; Tau fluor cs: inactive; Tau fibril FP: inactive; JMJD2E inh: inconclusive

Results for COc1ccc(N=C2SC(CC(=O)Nc3ccccc3OC)C(=O)N2Cc2ccco2)cc1 (stereo not given) ?
NPSR antag: inactive; Tau ThT inhib: inactive; PNC assembly inh: -104; Tau fluor cs: inactive; Tau fibril FP: inactive; JMJD2E inh: inactive

What do the screens show for `CCCOCc1cc(CN2CCN(c3cccc(Cl)c3)CC2)c(O)c2ncccc12`?
Tau ThT inhib: inconclusive; Tau fluor cs: inactive; Tau fibril FP: inconclusive

What do the screens show for `CCOc1ccc(NC(=O)CC2C(=O)N(c3ccccc3)C(=O)N2CCc2sccc2C)cc1` (stereo not given)?
Tau ThT inhib: inactive; Tau fluor cs: inconclusive; Tau fibril FP: inactive

How did Nc1cc2nn(-c3ccccc3)nc2cc1Cl do in these assays?
NPSR antag: inactive; Tau ThT inhib: 3.55µM; Tau fluor cs: inconclusive; Tau fibril FP: inconclusive; JMJD2E inh: inconclusive

What do the screens show for `CNS(=O)(=O)c1cccc(C(=O)Nc2cccc(Cl)c2)c1`?
NPSR antag: inactive; Tau ThT inhib: inactive; PNC assembly inh: -93.9; Tau fluor cs: inactive; Tau fibril FP: inactive; JMJD2E inh: inactive

How did CN(C(=O)COC(=O)c1cc(NS(=O)(=O)c2cc([N+](=O)[O-])ccc2Cl)ccc1O)C1CCCCC1 do in these assays?
NPSR antag: inactive; Tau ThT inhib: inconclusive; PNC assembly inh: -95; Tau fluor cs: inconclusive; Tau fibril FP: inconclusive; JMJD2E inh: inactive

From PubChem
